Source: PubChem BioAssay AID1159580 (chemical genetic matrix, 2015)
Among all 5,500 compounds or so, about 2,000 (36%) were called active. Not shown: some 18% with an inconclusive outcome. No stated cut-off is given here; in the data, active means normalized growth mostly below about 0.91 (no sharp cut-off); inconclusive means no clear call, values can overlap the other calls; inactive means mostly above about 0.92. This is one part of the list.

Assay: chemical genetic growth profiling, strain panel (AID 1159580);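 further: tested at 20 µM; growth read once vehicle control cultures reached saturation at 30 °C; 1 = growth at the plate median or of vehicle wells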
Conditions: growth OD

Measured: normalized growth

OC[C@H]1O[C@@H](O[C@H]2[C@H](O)[C@@H](O)[C@@H](O)O[C@@H]2CO)[C@H](O)[C@@H](O)[C@@H]1O
inactive: S. cerevisiae deletion strains, locus YJR075W, strain HOC1, stronger effect = lower value 1.02 | S. cerevisiae deletion strains, locus YKL009W, strain mrt4, stronger effect = lower value 1.1 | S. cerevisiae deletion strains, locus YKL068W, stronger effect = lower value 1 | S. cerevisiae deletion strains, locus YKL085W, strain MDH1 (second series), stronger effect = lower value 1.04 | S. cerevisiae deletion strains, locus YKL085W, strain MDH1, stronger effect = lower value 1.04 | S. cerevisiae deletion strains, locus YKL160W, strain elf1, stronger effect = lower value 1.02 | S. cerevisiae deletion strains, locus YKL190W, strain CNB1, stronger effect = lower value 1.01 | S. cerevisiae deletion strains, locus YKR001C, strain vps1, stronger effect = lower value 1.02 | S. cerevisiae deletion strains, locus YKR026C, strain gcn3, stronger effect = lower value 0.992 | S. cerevisiae deletion strains, locus YKR091W, strain srl3, stronger effect = lower value 1 | S. cerevisiae deletion strains, locus YLL001W, strain dnm1, stronger effect = lower value 0.98 | S. cerevisiae deletion strains, locus YLL026W, stronger effect = lower value 0.994 | S. cerevisiae deletion strains, locus YLL041C, strain sdh2, stronger effect = lower value 1.02 | S. cerevisiae deletion strains, locus YLR027C, strain aat2, stronger effect = lower value 1.01 | S. cerevisiae deletion strains, locus YLR039C, strain RIC1, stronger effect = lower value 1.11 | S. cerevisiae deletion strains, locus YLR058C, strain SHM2, stronger effect = lower value 1.02 | S. cerevisiae deletion strains, locus YLR102C, strain apc9, stronger effect = lower value 1.02 | S. cerevisiae deletion strains, locus YLR113W, strain HOG1, stronger effect = lower value 1.06 | S. cerevisiae deletion strains, locus YLR221C, strain rsa3, stronger effect = lower value 0.98 | S. cerevisiae deletion strains, locus YLR258W, strain gsy2, stronger effect = lower value 1.01 | S. cerevisiae deletion strains, locus YLR262C, strain YPT6 (second series), stronger effect = lower value 1.04 | S. cerevisiae deletion strains, locus YLR262C, strain YPT6, stronger effect = lower value 1.05 | S. cerevisiae deletion strains, locus YLR268W, strain sec22, stronger effect = lower value 1.04 | S. cerevisiae deletion strains, locus YLR320W, strain mms22, stronger effect = lower value 0.997 | S. cerevisiae deletion strains, locus YLR330W, strain CHS5, stronger effect = lower value 1.02 | S. cerevisiae deletion strains, locus YLR342W, strain FKS1 (second series), stronger effect = lower value 1.09 | S. cerevisiae deletion strains, locus YLR342W, strain FKS1, stronger effect = lower value 1.01 | S. cerevisiae deletion strains, locus YLR357W, strain rsc2, stronger effect = lower value 0.975 | S. cerevisiae deletion strains, locus YLR370C, strain arc18, stronger effect = lower value 1.01 | S. cerevisiae deletion strains, locus YLR371W, strain rom2, stronger effect = lower value 1.01 | S. cerevisiae deletion strains, locus YLR384C, strain iki3, stronger effect = lower value 0.992 | S. cerevisiae deletion strains, locus YLR418C, strain cdc73, stronger effect = lower value 0.975 | S. cerevisiae deletion strains, locus YML016C, strain PPZ1, stronger effect = lower value 1.01 | S. cerevisiae deletion strains, locus YML032C, strain rad52, stronger effect = lower value 1 | S. cerevisiae deletion strains, locus YML120C, strain ndi1, stronger effect = lower value 1.01 | S. cerevisiae deletion strains, locus YML124C, strain tub3, stronger effect = lower value 1.01 | S. cerevisiae deletion strains, locus YMR058W, strain fet3, stronger effect = lower value 1 | S. cerevisiae deletion strains, locus YMR078C, strain ctf18, stronger effect = lower value 1.01 | S. cerevisiae deletion strains, locus YMR125W, strain sto1, stronger effect = lower value 0.993 | S. cerevisiae deletion strains, locus YMR129W, stronger effect = lower value 1.01 | S. cerevisiae deletion strains, locus YMR205C, strain PFK2, stronger effect = lower value 1.01 | S. cerevisiae deletion strains, locus YMR223W, strain ubp8, stronger effect = lower value 0.993 | S. cerevisiae deletion strains, locus YMR231W, strain pep5, stronger effect = lower value 0.992 | S. cerevisiae deletion strains, locus YMR263W, strain SAP30, stronger effect = lower value 1.01 | S. cerevisiae deletion strains, locus YMR307W, strain GAS1, stronger effect = lower value 1.07 | S. cerevisiae deletion strains, locus YNL067W, strain RPL9B, stronger effect = lower value 1.02 | S. cerevisiae deletion strains, locus YNL071W, strain lat1, stronger effect = lower value 1.02 | S. cerevisiae deletion strains, locus YNL153C, strain GIM3, stronger effect = lower value 1.01 | S. cerevisiae deletion strains, locus YNL183C, strain NPR1, stronger effect = lower value 0.968 | S. cerevisiae deletion strains, locus YNL209W, strain ssb2, stronger effect = lower value 1.01 | S. cerevisiae deletion strains, locus YNL233W, strain BNI4, stronger effect = lower value 1.01 | S. cerevisiae deletion strains, locus YNL248C, strain rpa49, stronger effect = lower value 0.98 | S. cerevisiae deletion strains, locus YNL250W, strain rad50, stronger effect = lower value 1.03 | S. cerevisiae deletion strains, locus YNL271C, strain bni1, stronger effect = lower value 1.02 | S. cerevisiae deletion strains, locus YNL298W, strain CLA4, stronger effect = lower value 0.999 | S. cerevisiae deletion strains, locus YNL307C, strain MCK1, stronger effect = lower value 1.02 | S. cerevisiae deletion strains, locus YNL322C, strain KRE1 (second series), stronger effect = lower value 0.996 | S. cerevisiae deletion strains, locus YNL322C, strain KRE1, stronger effect = lower value 1.02 | S. cerevisiae deletion strains, locus YNR049C, strain mso1, stronger effect = lower value 0.998 | S. cerevisiae deletion strains, locus YNR052C, strain pop2, stronger effect = lower value 1.01 | S. cerevisiae deletion strains, locus YOL006C, strain TOP1, stronger effect = lower value 1.15 | S. cerevisiae deletion strains, locus YOL012C, strain htz1 1.74 | S. cerevisiae deletion strains, locus YOL147C, strain pex11, stronger effect = lower value 1.01 | S. cerevisiae deletion strains, locus YOR001W, strain rrp6, stronger effect = lower value 0.988 | S. cerevisiae deletion strains, locus YOR061W, strain CKA2, stronger effect = lower value 1.03 | S. cerevisiae deletion strains, locus YOR069W, strain VPS5, stronger effect = lower value 1.01 | S. cerevisiae deletion strains, locus YOR070C, strain gyp1, stronger effect = lower value 1 | S. cerevisiae deletion strains, locus YOR080W, strain dia2, stronger effect = lower value 0.988 | S. cerevisiae deletion strains, locus YOR083W, strain WHI5, stronger effect = lower value 1.06 | S. cerevisiae deletion strains, locus YOR106W, strain vam3, stronger effect = lower value 1.04 | S. cerevisiae deletion strains, locus YOR136W, strain idh2, stronger effect = lower value 1.01 | S. cerevisiae deletion strains, locus YOR144C, strain elg1, stronger effect = lower value 1 | S. cerevisiae deletion strains, locus YOR184W, strain ser1, stronger effect = lower value 1.02 | S. cerevisiae deletion strains, locus YOR231W, strain MKK1, stronger effect = lower value 1 | S. cerevisiae deletion strains, locus YOR265W, strain rbl2, stronger effect = lower value 1 | S. cerevisiae deletion strains, locus YOR270C, strain vph1, stronger effect = lower value 1.13 | S. cerevisiae deletion strains, locus YOR290C, strain snf2, stronger effect = lower value 1.03 | S. cerevisiae deletion strains, locus YOR316C, strain cot1, stronger effect = lower value 1.02 | S. cerevisiae deletion strains, locus YPL051W, strain arl3, stronger effect = lower value 0.992 | S. cerevisiae deletion strains, locus YPL078C, strain atp4, stronger effect = lower value 1.01 | S. cerevisiae deletion strains, locus YPL106C, strain sse1, stronger effect = lower value 1.02 | S. cerevisiae deletion strains, locus YPL240C, strain hsp82, stronger effect = lower value 1 | S. cerevisiae deletion strains, locus YPL241C, strain CIN2, stronger effect = lower value 1 | S. cerevisiae deletion strains, locus YPL256C, strain CLN2, stronger effect = lower value 0.975 | S. cerevisiae deletion strains, locus YPR119W, strain clb2, stronger effect = lower value 1.01 | S. cerevisiae deletion strains, locus YPR141C, strain kar3, stronger effect = lower value 1 | S. cerevisiae deletion strains, locus YPR163C, strain tif3, stronger effect = lower value 1 | S. cerevisiae deletion strains, locus YPR167C, strain met16, stronger effect = lower value 1.02 | S. cerevisiae deletion strains, strain wtn01, stronger effect = lower value 1.06 | S. cerevisiae strains, strain wild type, stronger effect = lower value 1.02
